The list is not random: actives were taken first. Their share in the collection is about 3.7%.
CHT block = inhibitors of human choline transporter CHT; B-score at 10 µM; CHT-expressing cells, membrane potential dye, choline response; active compounds read low; High affinity choline transporter 1 (Homo sapiens), Q9GZV3; 310,000 tested, 0.86% active;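 active = B-score over 3 SD under the library average, and starting fluorescence ratio not unusually high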;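 note: choline stimulus applied at its EC90 after an EC20 pre-addition; B-score computed on integrated fluorescence ratio after choline addition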
ANO1 activ = TMEM16A chloride channel activators or potentiators, primary screen, cell-based, HTS; Anoctamin-1 (Mus musculus), Q8BHY3; HEK293 TMEM16A/YFP-H148Q/I152L, iodide quench fluorescence; active compounds read low; B-score at 10 µM; 340,000 tested, 0.3% active; AID 623877, 2012;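 active = fluorescence-ratio B-score plate-corrected deviation score at least 3 library SD below zero, with starting fluorescence score within 5 deviations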;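 note: channel opened by trigger with iodide after compound preincubation; score built on the fluorescence ratio of max minus min over baseline; more negative score means more quench and so TMEM16A activation or potentiation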
Kir21 block = inhibitors of mouse Kir2.1 inward-rectifier potassium channel | Inward rectifier potassium channel 2 (Mus musculus), P35561 | HEK293-Kir2.1, FluxOR thallium flux fluorescence; active compounds read low | B-score at 10 µM | 310,000 tested, 0.85% active | AID 1672, 2009;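 active = fluorescence ratio B-score at or below minus 3 SD of library scores, with starting-brightness B-score within 2 SD, cut at about -4.2 in these data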;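 note: channel flux triggered by added potassium and thallium sulfate stimulus; B-score of peak minus minimum fluorescence over baseline after thallium stimulus; more negative B-score means stronger Kir2.1 block with less thallium influx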
Target sequence (P35561 whole entry, looked up): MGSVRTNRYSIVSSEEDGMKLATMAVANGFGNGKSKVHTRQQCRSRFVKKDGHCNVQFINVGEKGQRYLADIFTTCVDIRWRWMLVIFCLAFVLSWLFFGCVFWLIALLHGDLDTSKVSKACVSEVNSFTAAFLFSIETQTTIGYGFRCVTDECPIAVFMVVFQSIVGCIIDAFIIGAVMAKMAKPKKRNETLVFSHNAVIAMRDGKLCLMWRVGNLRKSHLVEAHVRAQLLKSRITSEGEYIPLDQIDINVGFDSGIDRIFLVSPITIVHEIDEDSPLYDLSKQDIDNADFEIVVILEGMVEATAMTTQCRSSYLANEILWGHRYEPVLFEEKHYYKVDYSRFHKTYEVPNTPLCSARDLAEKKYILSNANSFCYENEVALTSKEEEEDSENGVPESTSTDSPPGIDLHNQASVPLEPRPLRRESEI
CHT allo act = CHT positive allosteric modulators, primary screen, cell-based, membrane potential dye, choline EC20; B-score at 10 µM; CHT-expressing cells; active compounds read high; LV-AA mutant CHT in HEK293 cells; 310,000 tested, 0.49% active; High affinity choline transporter 1 (Homo sapiens), Q9GZV3;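 active = initial fluorescence not abnormally high and integrated response B-score, plate-corrected, over 3 SD above library mean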
TMEM16A inh = TMEM16A chloride channel inhibitors, primary screen, cell-based, HTS | normalized B-score (activity score, 25-100; higher = stronger inhibition) at 10 µM | Anoctamin-1 (Mus musculus), Q8BHY3 | 310,000 tested, 1.2% active | HEK293 TMEM16A/YFP iodide influx fluorescence, ionomycin;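 active = ratio plate-corrected score three or more library SD toward inhibition, starting fluorescence score within five deviations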;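 note: score derived from kinetic fluorescence span divided by baseline fluorescence per well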
GPR7 antag = GPR7 receptor antagonists, primary screen, cell-based, fluorescence, single concentration; inhibition, % at 4.4 µM; 290,000 tested, 1.1% active; GPR7-expressing cells, fluorescence antagonist assay; in the data active = inhibition above about 16%, passing the limit was not always enough;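 note: cells stimulated with the agonist NPW; 0% = agonist with vehicle and 100% = vehicle without agonist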
GPR7 antag conf = GPR7 receptor antagonists, confirmation, cell-based, fluorescence, single concentration; GPR7-expressing cells, calcium fluorescence antagonist mode; inhibition, % at 4.4 µM; AID 1952, 2009; shares compounds with GPR7 antag; 2,400 tested, 52% active; in the data active = inhibition above about 24%;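 note: stimulated with the GPR7 agonist NPW; 0% = agonist plus vehicle and 100% = vehicle alone without agonist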
MCHR1 antag = MCHR1 antagonists in cells, counter-screen for GPR7 antagonist project, cell-based, fluorescence, human; shares compounds with GPR7 antag; MCHR1-expressing cells, fluorescence antagonist assay; inhibition, % at 4.4 µM; 2,400 tested, 62% active; in the data active = inhibition above about 22%;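 note: 0% = vehicle with agonist and 100% = vehicle without agonist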
Active calls of the source: *; i = inactive; x = no result given.

SMILES	CHT block	ANO1 activ	Kir21 block	CHT allo act	TMEM16A inh	GPR7 antag	GPR7 antag conf	MCHR1 antag
CCn1c(SCCOc2ccc(Cl)cc2)nnc1-c1cccs1	i	i	-5.8*	i	i	29*	9	31*
CSc1nc(N)nc(SCC(=O)Nc2cccc(F)c2)c1C#N	i	i	0.01	i	i	26*	20	64*
Cc1cc(C)c(S(=O)(=O)N(C)CC(=O)NCCCn2ccnc2)c(C)c1	i	i	0.06	i	i	-13	x	x
CCC(CC)NC(=O)c1oc2ccccc2c1COc1ccccc1	i	i	0.88	i	i	22*	49*	46*
O=C(CCCN1C(=O)NC2(CCCC2)C1=O)NCc1ccccc1	x	i	x	x	x	x	x	x
CN(C)c1ccc(N=Nc2ccccc2C(=O)OCC(=O)N(C)C2CCCCC2)cc1	i	i	-2	i	i	25*	31*	76*
CC(=O)Nc1ccc(Sc2ncccc2C(=O)Nc2ccc(OC(F)(F)F)cc2)cn1	i	i	-1.9	i	i	97*	98*	103*
Cc1ccc(/C=N/NS(=O)(=O)c2ccc([N+](=O)[O-])cc2)o1	i	i	0.3	i	i	-8	x	x
Cc1cc(C)cc(NC(=O)Nc2ccc3c(c2)N(C)C(=O)CS3)c1	i	i	-0.44	i	i	25*	30*	76*
Fc1ccccc1Cc1noc(CN2CCC(OCc3cccnc3)CC2)n1	i	i	0.55	i	i	-2	x	x
Cc1c(C(=O)N2CCN(Cc3ccc4c(c3)OCO4)CC2)sc2ncnc(N3CCN(c4ccccc4)CC3)c12	i	i	1.2	i	i	44*	44*	81*
CCN1CCN(C2=CC3=CC(=C(C#N)C#N)CCC3CC2)CC1 (stereo not given)	x	i	x	x	x	60*	68*	91*
CC1(C)Cc2c(C#N)c(N)n(-c3ccccc3)c(=S)c2CO1	i	i	-0.01	i	i	92*	-3	-7
CCOC(=O)N1CCN(C(=O)c2ccc(CSc3ccc(Cl)cc3)cc2)CC1	x	i	-0.3	x	x	25*	22	49*
CN(CCCC(=O)NC1CC(C)(C)NC(C)(C)C1)S(=O)(=O)c1ccc([N+](=O)[O-])cc1	i	i	-0.61	i	i	-3	x	x
CCc1ccc(N2CC(C(=O)OCC(=O)Nc3ccc([N+](=O)[O-])cc3)CC2=O)cc1 (stereo not given)	x	i	x	x	x	x	x	x
O=S(=O)(c1ccc(F)cc1)N1CCN(CC(O)COc2ccccc2F)CC1 (stereo not given)	i	i	1.9	i	i	23	x	x
COc1cccc(NC(=O)CN2C(=O)COc3ccc(S(=O)(=O)N4CCC(C)CC4)cc32)c1	i	i	0.1	i	i	23*	-15	0
CCOc1ccc(Oc2c(/C=N/NC(=O)COc3ccccc3OC)c(C)nn2-c2ccccc2)cc1	i	i	-0.25	i	i	35*	33*	47*
O=C(c1ccc(=O)[nH]n1)N1CCN(S(=O)(=O)c2ccc(C(F)(F)F)cc2)CC1	x	i	x	x	x	x	x	x
O=C(O)/C=C/c1ccc(-n2ccnc2)cc1	i	i	-0.5	i	i	-5	x	x
Cc1nc(N2CCC(C)CC2)c2c(C)c(C(=O)Nc3cccc(C(F)(F)F)c3)sc2n1	i	i	1.4	i	i	25*	-29	-4
CCOC(=O)C1(CCOc2ccccc2)CCN(Cc2ccc(OC)c(COC)c2)CC1	i	i	-3.2	i	i	36*	36*	52*
Nc1ccc(Br)c2c1C(=O)c1ccccc1C2=O	i	x	0.15	i	i	11	x	x
CN(C(=O)c1nn(C)c2c1CS(=O)(=O)c1ccccc1-2)c1cccc(Cl)c1	i	i	0.46	i	i	2	x	x
SMILES	CHT block	ANO1 activ	Kir21 block	CHT allo act	TMEM16A inh	GPR7 antag	GPR7 antag conf	MCHR1 antag
Cc1cc(C(C)(C)C)cc(C)c1Cn1c2[n+](c3ccc(C(F)(F)F)cc31)CCCCC2	i	i	-7.2*	i	i	33*	29*	32*
O=C(O)c1ccc(NCc2cccc(Br)c2)cc1	i	i	-0.76	i	i	29*	28*	18
COc1ccc(NC(=O)/C(=C\c2ccc(OC)c(OC)c2)NC(=O)c2ccco2)cc1	i	i	2	i	i	-22	x	x
Cc1sc2ncnc(N3CCC(C(=O)NNC(=O)COc4ccc(Cl)cc4)CC3)c2c1C	x	i	x	x	x	x	x	x
Cc1ccc(NC2SC(=O)N(Cc3cccc(C(=O)O)c3)C2=O)cc1 (stereo not given)	i	i	1.4	i	i	29*	4	-4
C[C@@H]1C=C[C@](Cc2ccccc2)(C(=O)NCCc2c[nH]c3ccccc23)N1C(=O)c1ccccc1	i	i	-0.81	i	i	42*	47*	40*
CC(NC(=O)Nc1ccc2c(c1)OCO2)C1CCCO1 (stereo not given)	i	i	0.06	i	i	99*	-5	18
CC(C)N(C(C)C)S(=O)(=O)c1ccc(N2CCc3ccccc3C2)nc1	i	i	2.1	i	i	21*	16	63*
COc1ccc(COc2ccsc2C(=O)Nc2ccc(Cl)cc2)cc1	i	i	-0.28	i	i	-9	x	x
O=C(O)CC(NC(=O)C1c2ccccc2Oc2ccccc21)c1ccc(Cl)cc1 (stereo not given)	i	i	0.64	i	i	35*	3	4
COc1ccccc1C(CNC(=O)CCNC(=O)c1ccccc1Cl)N1CCCC1 (stereo not given)	i	i	-0.58	i	i	x	x	x
Cc1ccc(NS(=O)(=O)c2cccc3cccnc23)cc1Cl	i	i	-0.55	i	i	-21	x	x
CC(=O)Nc1ccccc1C(=O)C(=O)Nc1ccc(F)c(Cl)c1	i	i	2.2	i	i	-9	x	x
COC(=O)c1ccc(CSc2nnc(Nc3cccc(OC)c3)s2)o1	i	i	-0.18	i	i	46*	1	48*

Compound activity from PubChem.
